Bioassay records from PubChem.
Sampled rows, rich in hits. Any-hit rate of the full collection: about 14%.
Sm TGR inh = inhibitors of Schistosoma mansoni thioredoxin glutathione reductase; purified TGR, DTNB reduction, TNB absorbance 405 nm; 360,000 compounds, 3% hits; Potency, µM (series often up to 114 µM), usual class: inhibitors; further: nearly all actives have a fitted effect of over 60% in size
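Kinetic colorimetric format: TGR-catalysed, NADPH-driven DTNB reduction monitored via TNB absorbance. Enzyme dispensed at 20 nM; compound exposure 15 min at room temperature before reaction start.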
Pf growth 48h = P. falciparum growth inhibition at 48 hours (one generation); AID 504832; P. falciparum luciferase growth in erythrocytes, 48 h; Potency, µM (top dose mostly 28.7 µM), hits mostly inhibitors; 310,000 compounds, 5.9% hits
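Luciferase-expressing parasites in RBCs, 2% Hct / 0.1% parasitemia final; RPMI 1640 + 0.5% Albumax; 37 C, 5% CO2, one generation; luminescence read-out, lower signal = inhibition.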
HCMV antiviral = inhibitors of human cytomegalovirus; HFF cells, HCMV-luciferase reporter, 72 h; active compounds read low; activity change, negative = inhibition, % at 57.5 µM; 410,000 compounds, 4.5% hits; AID 1259415; in the data active means activity change below about -60%; inconclusive means no clear call, values can overlap the other calls; inactive means above about -39%
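Human foreskin fibroblasts infected with luciferase-reporter HCMV at MOI 1 PFU/cell, compounds at two doses. Luciferase measured 72 h post infection; normalized to buffer-only basal and Salinomycin (10uM) controls.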
FBPA Giardia inh = blocks Giardia fructose-bisphosphate aldolase activity. A8B2U2. purified Giardia FBPA. Potency, µM (top dose mostly 59.6 µM), hits mostly inhibitors. 290,000 compounds, 0.71% hits; further: nearly all actives have a fitted effect of over 55% in size
Target sequence (A8B2U2 whole entry, looked up): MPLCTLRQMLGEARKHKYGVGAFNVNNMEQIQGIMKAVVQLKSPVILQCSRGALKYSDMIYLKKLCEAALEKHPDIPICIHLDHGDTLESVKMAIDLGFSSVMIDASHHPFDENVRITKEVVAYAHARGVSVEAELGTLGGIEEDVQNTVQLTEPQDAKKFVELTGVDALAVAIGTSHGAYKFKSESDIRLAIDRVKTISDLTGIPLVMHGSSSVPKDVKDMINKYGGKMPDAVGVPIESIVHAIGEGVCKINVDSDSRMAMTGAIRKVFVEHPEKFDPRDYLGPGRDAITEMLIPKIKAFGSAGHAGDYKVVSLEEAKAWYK
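Giardia FBPA (40 nM reagent) was preincubated 10 min at RT with compound (up to 57.5 uM final), then substrate plus GAPDH/TPI/NAD/arsenate coupling system with diaphorase/resazurin was added; resorufin fluorescence (525/598 nm) was read after 20 min.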
Pf growth 96h = P. falciparum growth inhibition at 96 hour, primary screen for plastid delayed-death inhibitors; 320,000 compounds, 6.9% hits; Potency, µM (highest dose often 28.7 µM), actives largely listed as inhibitors; P. falciparum luciferase reporter growth, 96 h
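Readout is luminescence from an integrated firefly luciferase in P. falciparum. Red cells, 2% hematocrit and 0.05% parasitemia final, were cultured with compound through two parasite generations (96 hours) at 37 C, 5% CO2.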
Of the large screens only hits and unclear results are named; the others gave an inactive call. Unless noted, the call rests on the fitted dose curve; in most records, active means well fitted curve in the direction sought with a large enough effect; inconclusive means small, poorly fitted or top-dose-only effect, or another doubt; inactive means no such curve, though single readings can be large; an effect the other way counts as inactive or inconclusive.

Cc1ccc(NC(=O)CSc2nc(-c3ccco3)nc3cc(=O)[nH]n23)cc1C	Sm TGR inh 22µM (no result: Pf growth 48h, FBPA Giardia inh, Pf growth 96h)
CCOC(CNC(=O)c1cc(C)nn1-c1ccccc1)OCC	none (no result: Pf growth 96h)
Cc1coc2cc3oc(=O)c(CC(=O)NCc4cccc(Cl)c4)c(C)c3cc12	none (no result: Pf growth 48h, FBPA Giardia inh, Pf growth 96h)
O=C(c1ccco1)N(CCC(c1ccccc1)c1ccco1)Cc1ccccc1 (centres undefined)	Sm TGR inh 50µM, Pf growth 48h inconclusive, Pf growth 96h 13µM
Cc1cc(Sc2ccc([N+](=O)[O-])cn2)ccc1Br	none (no result: Sm TGR inh, Pf growth 48h, FBPA Giardia inh, Pf growth 96h)
CCN(CC)CCOC(=O)c1ccc(NC(=O)Cn2ncc3c2-c2cc(C)ccc2OC3)cc1	none (no result: Pf growth 48h, FBPA Giardia inh, Pf growth 96h)
CCOC(=O)c1nc(S(C)(=O)=O)ncc1Cl	Sm TGR inh 8.9µM, HCMV antiviral -70, Pf growth 96h inconclusive
Cc1ccc([N+](=O)[O-])cc1	none (no result: FBPA Giardia inh)
O=C(c1cc2ccccc2oc1=O)N1CCN(Cc2ccc3c(c2)OCO3)CC1	Sm TGR inh inconclusive, Pf growth 96h inconclusive
COC(=O)c1ccc(OC(C)C(=O)c2ccc(C)cc2)cc1 (centres undefined)	Pf growth 96h inconclusive
COc1ccc(C2CC3(CC(C)(C)NC(=S)N3)Oc3cc(O)cc(C)c32)cc1 (centres undefined)	Pf growth 48h inconclusive, Pf growth 96h 4.1µM
NC(N)=NS(=O)(=O)c1ccc(NC(=S)NC(=O)c2ccccc2)cc1	Sm TGR inh 16µM, FBPA Giardia inh inconclusive
S=c1[nH]nc(-c2cccc(Cl)c2)n1/N=C/c1ccco1	Sm TGR inh 40µM (no result: HCMV antiviral)
CC1(C)COC(c2ccc(F)c([N+](=O)[O-])c2)=N1	Sm TGR inh 50µM, Pf growth 96h inconclusive
O=C1C=CC(=O)N1	Sm TGR inh 0.89µM, HCMV antiviral inconclusive (no result: FBPA Giardia inh)
Cc1ccc(N2CC(O)Cn3c2nc2c3c(=O)n(C)c(=O)n2C)cc1 (centres undefined)	none
CC(=O)c1cccc(OCC(O)CNCC2COc3ccccc3O2)c1 (centres undefined)	Sm TGR inh inconclusive, FBPA Giardia inh inconclusive
COc1ccc(C(=O)CN2C(=O)c3ccccc3S2(=O)=O)cc1	Pf growth 48h 7.4µM, HCMV antiviral -92
Cc1ccccc1NS(=O)(=O)c1c(C(=O)N2CCCCCC2)c(C)n(C)c1C	none
O=C(Nc1ccccc1)N1CCC(O)(c2cccc(C(F)(F)F)c2)CC1	Sm TGR inh inconclusive, Pf growth 96h inconclusive
COc1ccc(NC(=O)CSc2nc(-c3ccco3)nc3cc(=O)[nH]n23)cc1	Sm TGR inh 10µM (no result: Pf growth 48h, FBPA Giardia inh, Pf growth 96h)
COc1ccccc1/C=C/CN1CCCC(CO)(Cc2cccc(Cl)c2)C1 (centres undefined)	Pf growth 48h inconclusive
COc1ccc(C)cc1NC(=O)CN1C(=O)c2ccccc2S1(=O)=O	HCMV antiviral -60, Pf growth 96h inconclusive (no result: Pf growth 48h)
CC(C)(C)C1CCc2c(sc(NC(=O)c3cc(C4CC4)on3)c2C#N)C1 (centres undefined)	none (no result: Pf growth 48h)
O=C(CCn1ccc2cc(S(=O)(=O)N3CCCC3)ccc21)NCc1cccc(F)c1	none
COc1ccccc1C(=O)Nc1ccc2c(c1)nc1n2CCN(C2CCCCC2)C1	Sm TGR inh 25µM, Pf growth 48h inconclusive, Pf growth 96h inconclusive
CCCc1nnc(NC(=O)c2nc(S(=O)(=O)Cc3cccc(C)c3)ncc2Cl)s1	Sm TGR inh 35µM, HCMV antiviral -101, Pf growth 96h inconclusive (no result: FBPA Giardia inh)
O=C(C1=C[C@@H](c2ccc(Br)cc2)C[C@@H](OCCCCO)O1)N1CCOCC1	Sm TGR inh inconclusive
NC(N)=NS(=O)(=O)c1ccc(NC(=S)NC(=O)/C=C/c2ccccc2)cc1	Sm TGR inh 89µM
CCS(=O)(=O)c1ncc(Cl)c(C(=O)Nc2c(C(=O)c3ccc(C)cc3)oc3ccccc23)n1	none (no result: Pf growth 48h, FBPA Giardia inh, Pf growth 96h)
Cc1cc(OCC(=O)NC(C)c2ccccc2)ccc1[N+](=O)[O-] (centres undefined)	none (no result: Sm TGR inh)
FC(F)(F)c1cccnc1Oc1ccc(C2=NCCS2)cc1	Pf growth 48h inconclusive, Pf growth 96h 2.6µM
Cc1cc(OC(=O)c2cccs2)c2c3c(c(=O)oc2c1)CCCC3	Pf growth 48h 5.9µM, HCMV antiviral inconclusive
O=C(NCCN1CCOCC1)c1ccccc1N1C(=O)[C@@H]2Cc3c([nH]c4ccccc34)C(c3ccc(F)cc3)N2C1=O (some centres undefined)	Pf growth 48h inconclusive, HCMV antiviral -75, FBPA Giardia inh inconclusive, Pf growth 96h inconclusive
O=C(C1CCCN(S(=O)(=O)c2ccc(Br)s2)C1)N1CCCCCC1 (centres undefined)	Pf growth 48h inconclusive
